Compound activity: PubChem, National Center for Advancing Translational Sciences (NCATS)
SMN2 splice up: enhancers of SMN2 splice variant expression; hit rate 2.8% among 210,000; HEK293 SMN2-luciferase splicing reporter, luminescence, 30-36 h; Potency, µM (titrated, usually from 46.1 µM), without a hit: at the top dose activity change, positive = activation, hits mostly activators; also: % of control where 0% means no effect; nearly all actives have a fitted effect of over 55% in size
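qHTS luciferase splicing reporter: luminescence rises when SMN2 exon 7 is included in transfected HEK293 cells. Compound exposure lasted 30-36 h at 37C, with 4.5 mM final sodium butyrate as control, followed by a ONE-Glo read.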
FLuc counter: counter-screen for miR-21 project: firefly luciferase inhibitors or activators | purified FLuc, Km substrates, luminescence inhibition | hit rate 6.9% among 360,000 | AID 588342 | P08659 | Potency, µM (highest dose often 57.5 µM), for inactives: at the top dose activity change, negative = inhibition, most hits filed as inhibitors;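 also: plate controls were vehicle for no effect and reference inhibitor for full effect; nearly all actives have a fitted effect of over 55% in size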
Target sequence (P08659 whole entry, looked up): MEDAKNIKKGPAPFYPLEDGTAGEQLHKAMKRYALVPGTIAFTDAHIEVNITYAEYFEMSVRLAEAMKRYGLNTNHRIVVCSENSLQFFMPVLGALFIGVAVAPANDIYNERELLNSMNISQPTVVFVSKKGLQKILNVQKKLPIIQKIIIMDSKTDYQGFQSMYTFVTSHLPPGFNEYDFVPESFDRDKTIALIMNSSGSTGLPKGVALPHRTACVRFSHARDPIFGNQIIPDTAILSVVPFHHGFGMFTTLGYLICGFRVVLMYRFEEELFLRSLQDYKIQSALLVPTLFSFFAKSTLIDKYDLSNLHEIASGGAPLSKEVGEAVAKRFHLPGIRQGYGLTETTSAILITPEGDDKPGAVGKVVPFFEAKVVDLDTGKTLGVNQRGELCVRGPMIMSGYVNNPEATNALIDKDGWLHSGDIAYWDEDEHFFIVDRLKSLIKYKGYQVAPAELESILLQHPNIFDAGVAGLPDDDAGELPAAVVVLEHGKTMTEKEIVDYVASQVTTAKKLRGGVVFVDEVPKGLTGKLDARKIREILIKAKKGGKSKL
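Purified P. pyralis luciferase (10nM final) with 10uM D-luciferin and 10uM ATP (Km levels) in 50mM Tris acetate pH 7.5, 10mM Mg acetate, 0.01% Tween-20, 0.05% BSA; qHTS 6-point titration, ~60 µM downward; luminescence read.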
Rab9 promoter act: activates the Rab9 promoter; Huh7 Rab9 promoter-luciferase reporter, luminescence, 24 h; Potency, µM (top dose mostly 9.22 µM), for the others: at the top dose activation, negative = inhibition, usual class: activators; hit rate 2.8% among 320,000; AID 485297; also: % of control where 0% means no effect; nearly all actives have a fitted effect of over 60% in size
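Huh7 reporter line, Rab9 promoter upstream of luciferase. Compound exposure 24 h at 37 °C in reduced-serum medium with 10% FBS. Read-out: luminescence.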
ELG1 repair inh: blocks ELG1-dependent DNA repair in HEK293T cells | Potency, µM (titrated, usually from 46.1 µM), for the others: at the top dose activity change, negative = inhibition, usual class: inhibitors | HEK293T ELG1-luciferase reporter, luminescence, 16 h; DNA damage induced by 5-fluorouridine | AID 504467 | hit rate 2.3% among 330,000; also: % is scaled to controls: 0 for no effect and ±100 for the full control effect; nearly all actives have a fitted effect of over 55% in size
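Reporter activity after DNA damage by 5-fluorouridine is monitored. Compound-treated cells incubate 16 hr at 37 °C, then ONE-Glo is added for 30 min before luminescence reading.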
ELG1 genotox: inducers of genotoxicity in HEK293T ELG1-luciferase cells; Potency, µM (top dose mostly 46 µM), for inactives: at the top dose activity change, positive = activation, actives largely listed as activators; AID 504466; hit rate 1.3% among 330,000; HEK293T ELG1-luciferase reporter, luminescence, 16 h; also: % of control where 0% means no effect; nearly all actives have a fitted effect of over 60% in size
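Cells (2,000/well) expressing the ELG1-luciferase fusion are dosed by pin tool and kept 16 hr at 37 °C, 5% CO2. Signal comes from ONE-Glo luciferase reagent after 30 min at room temperature.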
NPC1 prom act: NPC1 promoter activation | Huh7 NPC1 promoter luciferase reporter, 24 h | Potency, µM (titrated, usually from 9.22 µM), without a hit: at the top dose activation, most hits filed as activators | hit rate 2.4% among 320,000 | AID 485313; also: % of control where 0% means no effect; nearly all actives have a fitted effect of over 60% in size
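NPC1 promoter–luciferase Huh7 cells; 24 h compound; luminescence.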
Numbers without * were called inactive; ? = inconclusive; . = no result shown; [ ] = dose if it differs, or a comment. Only some compounds are listed: those with a hit (about 9.2% of all), similar ones and a draw of the others. Calls follow the shape of the dose curve; as a rule, active = well fitted curve in the direction sought with a large enough effect; inconclusive = small, poorly fitted or top-dose-only effect, or another doubt; inactive = no such curve, though single readings can be large; an effect the other way counts as inactive or inconclusive. Potency is read from the fitted curve at half-maximal effect.

SMILES	SMN2 splice up	FLuc counter	Rab9 promoter act	ELG1 repair inh	ELG1 genotox	NPC1 prom act
COc1ccccc1CNC(=O)CC(c1ccc(C)cc1)N1Cc2ccccc2C1=O (stereo not given)	.	-3%	.	.	.	.
CC(NCc1ccc(S(N)(=O)=O)cc1)C(=O)Nc1cc([N+](=O)[O-])ccc1Cl (stereo not given)	-8%	-2%	-2%	-1%	-1%	-6%
CCc1ccccc1NC(=O)CN1CCCN(Cc2cc(C)ccc2C)S1(=O)=O	.	-3%	.	.	.	.
Cc1cc(C(F)(F)F)c(C#N)c(SCC(=O)Nc2nc3cc(Br)ccc3s2)n1	-58%	-21%	3.2µM*	?	5%	29%
Fc1ccccc1-c1csc(-c2cccnc2)n1	.	15µM*	?	?	?	?
O=S(=O)(c1ccc(NC(=S)N2CCN(c3ccc(O)cc3)CC2)cc1)N1CCOCC1	-74%	1%	0%	8.2µM*	-6%	-1%
Cc1cccc(S(=O)(=O)c2cn(C)c3cc(N4CCCCCC4)c(F)cc3c2=O)c1	.	-3%	.	.	.	.
CCCNC(=O)Nc1cc(C(=O)NCc2cccc(OCC)c2)ccc1N1CCCC1	.	-10%	.	.	.	.
O=C1CC(c2ccccc2)Sc2ccccc2N1Cc1ccc(F)cc1 (stereo not given)	?	-18%	.	.	.	.
CCOC(=O)c1sc2nc3c(SCC(=O)O)cc(C(=O)c4ccccc4O)cn3c(=O)c2c1C	19%	2.4µM*	13%	11%	2%	18%
CCN1C(=O)c2ccc(C(=O)NCc3ccco3)cc2C1=O	.	-1%	0%	21%	6%	-7%
C/C(=N/NC(=O)c1ccc(Br)s1)c1ccncc1	.	?	23%	?	10%	?
O=C(Nc1nc(=O)n(C(=O)C2CC2)s1)c1ccccc1	0%	?	1%	-15%	-3%	-5%
Cc1nc(C)c(-c2csc(Nc3cccc(O)c3)n2)s1	.	11µM*	?	?	?	?
CC1Cc2ccccc2N1S(=O)(=O)c1cccc(C(=O)N2Cc3ccccc3CC2C(N)=O)c1 (stereo not given)	.	-1%	1%	-6%	0%	1%
COc1ccc(Cl)cc1CN1CCN(c2nc(C)cc(C)c2C#N)CC1	-38%	-2%	-10%	-10%	-15%	-2%
CCC(NC(=O)c1ccccc1NC(=O)c1ccc(OC)cc1)C(=O)N1CCCC1 (stereo not given)	?	17µM*	24%	?	13%	21%
COc1ccc2nc(C)cc(Nc3ccc(Cl)c(Cl)c3)c2c1	-46%	1%	.	.	.	.
O=C(Nc1ccc(Cl)cc1)Nc1ccccc1C(=O)O	13µM*	0.48µM*	0.45µM*	?	?	0.35µM*
CCOC(=O)Cn1cc(/C=N/NC(=O)c2cc3ccccc3o2)c2ccccc21	.	13µM*	-3%	?	0%	4%
CCc1ccccc1NC(=O)c1sc(-n2nc(C)c(Cc3ccccc3)c2C)nc1C	.	-3%	.	.	.	.
Cc1ccc(C(=O)OCC(=O)NCc2ccccc2)cc1S(=O)(=O)N1CCCCC1	.	?	3%	-22%	-2%	-4%
Cc1ccc(C(=O)NCc2ccc(N(C)C)cc2)cc1NC(=O)c1nsc2ccccc12	.	-13%	.	.	.	.
CCc1ccc2ncc3c(-c4ccc(C)cc4)nn(CC(=O)Nc4ccc(C)cc4)c3c2c1	.	0%	.	.	.	.
O=C(Nc1nccs1)c1ccc(Br)o1	11µM*	?	?	?	13%	25%
SMILES	SMN2 splice up	FLuc counter	Rab9 promoter act	ELG1 repair inh	ELG1 genotox	NPC1 prom act
CN(C)N1C(N)=C(C#N)C(c2ccccc2F)C2=C1CC(C)(C)CC2=O (stereo not given)	.	0%	2%	?	-3%	-8%
O=C(Nc1ccc(Cl)c(Cl)c1)Nc1ccccc1C(=O)O	4.5µM*	0.54µM*	0.32µM*	?	2.3µM*	0.35µM*
CC(C)(C)c1ccc(-c2noc(CCC(N)=O)n2)cc1	-43%	6µM*	-32%	?	-11%	-26%
COc1ccc(NC(=O)CSc2ncccc2C(=O)OC(C)C)cc1OC	-38%	?	-20%	?	-5%	-2%
COCCn1cnnc1SCC(=O)Nc1ccc(N2CCCCC2)cc1	.	19µM*	-1%	?	3%	0%
O=C(COc1ccccc1Cl)Nc1nc2c(s1)CCCC2	.	21µM*	.	.	.	.
OCC[C@H]1C[C@H](O)[C@@H](O)[C@]2(OCCc3ccccc32)O1	.	5%	-5%	3%	3%	-2%
C/C(=N\NC(=O)c1ccccn1)c1ccc(Cl)cc1	.	2.4µM*	0.56µM*	?	?	0.79µM*
Cc1ccccc1Nc1c(-c2ccc(N3CCOCC3)cc2)nc2ncccn12	-11%	11µM*	-1%	-8%	-6%	14%
C/C(=N\NC(=O)c1c(Cl)cnn1C)c1cccc(NC(=O)C(C)C)c1	-10%	?	-7%	?	-3%	-3%
CCOC(=O)c1cn2nc(Oc3ccccc3)ccc2n1	.	15µM*	2.8µM*	?	?	2.2µM*
CSc1ccc(/C=N/Nc2nc(C)cc(=O)[nH]2)cc1	23%	?	26%	?	10%	16%
NC(=S)N/N=C/c1ccccc1O	.	2%	-6%	4%	-5%	2%
O=C(Nc1nc(-c2ccccc2)cs1)C1COc2ccccc2O1 (stereo not given)	21%	1%[2.3 µM]	-1%	12%	0%	1%
Cc1csc(NC(=O)c2cc3c(C)nn(Cc4ccccc4Cl)c3s2)n1	-47%	11µM*	-4%	?	-5%	-2%
Cc1ccc(C(=O)COC(=O)c2cnccn2)cc1[N+](=O)[O-]	7%	6%	-4%	-2%	1%	2%
O=C(O)CN1C(=O)c2ccc(C(=O)c3ccccc3)cc2C1=O	.	0%	-7%	30%	0%	-1%
O=C(NCc1ccccc1)c1ccc(C2SCC(=O)N2Cc2ccccc2)cc1 (stereo not given)	-57%	-2%	-2%	16µM*	-7%	8%
CCOC(=O)C1CCN(c2ccccc2CN2CCN(c3ccccc3OCC)CC2)CC1	.	-2%	-2%	16µM*	-22%	-1%
CCN(CC)c1nc(-c2ccc(C(C)(C)C)cc2)nc2ccccc12	?	5.4µM*	.	.	.	.
Cc1csc(=NC(=O)c2ccccc2)n1Cc1ccco1	-26%	?	17%	?	1%	13%
Cc1ccsc1/C=N/NC(=O)c1sccc1C	11µM*	5.4µM*	3.2µM*	?	?	2.5µM*
COc1ccc(NC(=O)c2ccc(NC(=O)c3cccs3)cc2)cc1	.	-3%	-1%	?	21µM*	-1%
Cc1ccc(-n2ncc3c(N4CCCCCC4)ncnc32)cc1Cl	.	0.43µM*	.	.	.	.
C/C(=N\NC(=O)c1c(Cl)c(C)nn1C)c1cccc(NC(=O)COc2ccc(Cl)cc2)c1	13%	8.5µM*	26%	16µM*	3%	?
